Results filed as inconclusive are left out. Calls of active or inactive are those of the source. Unless noted, the call rests on the fitted dose curve; in most records, active means well fitted curve in the direction sought with a large enough effect in the repeat runs; inconclusive means weak or mixed curves; inactive means no such curve, though single readings can be large; an effect the other way counts as inactive or inconclusive.
Legend:
[1] = qHTS assay for small molecule agonists of the p53 signaling pathway (AID 651631; calls by dose curve; further: nearly all actives have a fitted effect of over 15% in size); conditions: HCT-116 p53RE-bla reporter, beta-lactamase FRET ratio, 16 h; series mostly up to 73.3 µM
How it was run: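 Beta-lactamase reporter activity under p53 response elements was quantified in HCT-116 cells by FRET fluorescence, following 16 h incubation with test compounds at 37 °C and 2 h substrate development at room temperature.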

[2] = qHTS assay for small molecules that induce genotoxicity in human embryonic kidney cells expressing luciferase-tagged ATAD5 (AID 651632); conditions: HEK293T ATAD5-luciferase induction, 16 h; series mostly up to 83.3 µM; further: nearly all actives have a fitted effect of over 15% in size
How it was run: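 HEK293T cells carrying luciferase-tagged ATAD5 were given compound or DMSO vehicle and incubated 16 hr at 37C, 5% CO2. Luciferase activity was read after 30 min at room temperature with Amplite; a rise signals genotoxic stress.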

[3] = qHTS assay for small molecule agonists of the p53 signaling pathway - cell viability (AID 651633; calls by dose curve; further: nearly all actives have a fitted effect of over 30% in size); conditions: p53RE-bla HCT-116 viability, ATP luminescence, 16 h; series mostly up to 83.3 µM
How it was run: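 p53RE-bla cells were treated with compound for 16 hours at 37 C. Cytotoxicity was then measured as CellTiter-Glo luminescence after 30 min at room temperature.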

[4] = qHTS assay for small molecules that induce genotoxicity in human embryonic kidney cells expressing luciferase-tagged ATAD5 - cell viability (AID 651634; calls by dose curve; further: nearly all actives have a fitted effect of over 25% in size); conditions: HEK293T ATAD5-luc cells viability, CellTiter-Fluor, 15.5 h; series mostly up to 83.3 µM
How it was run: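 HEK293T cells carrying luciferase-tagged ATAD5, 2,000 cells/well, exposed to compound for 15.5 hr at 37C. Viability read as live-cell protease activity by CellTiter-Fluor fluorescence after 30 min at 37C.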

[5] = qHTS assay for small molecule disruptors of the mitochondrial membrane potential - cell viability (AID 720634; calls by dose curve;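 further: human HepG2 liver cancer cells; nearly all actives have a fitted effect of over 20% in size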); conditions: HepG2 viability, ATP luminescence (CellTiter-Glo), 1 h; series mostly up to 83.2 µM
How it was run: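 HepG2 cells, 2,000 per well, attached overnight, then treated 1 hr at 37 C, 5% CO2. Viability read as ATP by CellTiter-Glo luminescence after 30 min at room temperature. Read in the same wells as the m-MPI membrane-potential dye assay.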

[6] = qHTS assay for small molecule disruptors of the mitochondrial membrane potential (AID 720635); conditions: HepG2 mitochondrial membrane potential, Mito-MPS dye ratio; series mostly up to 83.2 µM
How it was run: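 HepG2 cells exposed to compound 1 hr at 37C, then Mito-MPS dye 30 min. Ratio read of aggregate (540/590 nm) versus monomer (490/535 nm) fluorescence.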

[7] = qHTS assay to test for compound auto fluorescence at 590 nm (red) in HepG2 cells (AID 720674); conditions: HepG2 autofluorescence, red 540/590 nm, 1 h; series mostly up to 91.3 µM
How it was run: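 HepG2 cells, 2,000 per well in MEM with 10% FBS, attached overnight at 37 C, then got 23 nL compound or DMSO. After 1 hr at 37 C, 5% CO2, red fluorescence was read at 540/590 nm against Rose Bengal sodium as reference.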

[8] = qHTS assay to test for compound auto fluorescence at 535 nm (green) in HepG2 cells (AID 720675); conditions: green autofluorescence 485/535 nm, 1 h; series mostly up to 91.3 µM
[9] = qHTS assay to test for compound auto fluorescence at 460 nm (blue) in HEK293 cells (AID 720678); conditions: blue autofluorescence 405/460 nm; series mostly up to 91.3 µM
How it was run: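 Cells were seeded and left to adhere for 4-5 hr at 37C. Compounds were then pin-transferred. After an overnight incubation at 37C under 5% CO2, intrinsic fluorescence at 405/460 nm was measured and referenced to triamterene.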

[10] = qHTS assay to test for compound auto fluorescence at 590 nm (red) in HEK293 cells (AID 720679); conditions: red autofluorescence 540/590 nm; series mostly up to 91.3 µM
How it was run: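 Each well held 2,000 HEK293 cells in medium containing 10% dialyzed FBS. Following 4-5 hr attachment at 37C, 23 nL test compound or DMSO was added; plates sat overnight, and red fluorescence (540/590nm) was recorded.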

[11] = qHTS assay to test for compound auto fluorescence at 535 nm (green) in HEK293 cells (AID 720680); conditions: green autofluorescence 485/535 nm; series mostly up to 91.3 µM
[12] = qHTS assay to test for compound auto fluorescence at 460 nm (blue) in HEK293 cell free culture (AID 720681); conditions: cell-free medium, autofluorescence 405/460 nm (blue); series mostly up to 91.3 µM
How it was run: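 Compounds were added to cell-free DMEM with 10% FBS and fluorescence read directly. The blue channel used 405 nm excitation and 460 nm emission, with triamterene as the reference fluorophore.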

[13] = qHTS assay to test for compound auto fluorescence at 535 nm (green) in HEK293 cell free culture (AID 720682); conditions: cell-free medium, green autofluorescence 485/535 nm; series mostly up to 91.3 µM
How it was run: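 Each library compound, or DMSO control, is added by pintool to medium alone, comprising DMEM and 10% FBS. Emission at 535 nm following 485 nm excitation is quantified against fluorescein.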

[14] = qHTS assay to test for compound auto fluorescence at 590 nm (red) in HEK293 cell free culture (AID 720683); conditions: cell-free medium autofluorescence, Ex540/Em590 red; series mostly up to 91.3 µM
How it was run: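 Cell-free wells of DMEM with 10% FBS received compound, and intrinsic fluorescence was read at excitation/emission 540/590 nm. Values expressed as equivalence to Rose Bengal sodium.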

[15] = qHTS assay to test for compound auto fluorescence at 590 nm (red) in HepG2 cell free culture (AID 720684); conditions: cell-free medium autofluorescence, red 540/590 nm; series mostly up to 91.3 µM
How it was run: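 Compounds are added to culture medium (MEM, 10% FBS) lacking cells, then fluorescence is read at excitation 540 nm, emission 590 nm, with Rose Bengal sodium as the equivalency standard.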

[16] = qHTS assay to test for compound auto fluorescence at 460 nm (blue) in HepG2 cell free culture (AID 720685); conditions: Cell-free culture medium, blue autofluorescence 405/460 nm; series mostly up to 91.3 µM
How it was run: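 Compound (23 nL) or DMSO pinned into cell-free MEM with 10% FBS; blue fluorescence read at 405/460 nm excitation/emission, expressed as auto-fluorescence equivalency to triamterene.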

[17] = qHTS assay to test for compound auto fluorescence at 535 nm (green) in HepG2 cell free culture (AID 720686); conditions: Cell-free medium, green autofluorescence 485/535 nm; series mostly up to 91.3 µM
[18] = qHTS assay to test for compound auto fluorescence at 460 nm (blue) in HepG2 cells (AID 720687); conditions: autofluorescence 405/460 nm, 1 h; series mostly up to 91.3 µM
How it was run: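 HepG2 cells in MEM with 10% FBS, attached overnight at 37 C, were exposed to compound or DMSO for 1 hr at 37 C, 5% CO2. Blue fluorescence was read at 405/460 nm, with triamterene as reference fluorophore.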

[19] = molecular target: Glucocorticoid receptor (Homo sapiens) (UniProt P04150); assay: qHTS assay to identify small molecule agonists of the glucocorticoid receptor (GR) signaling pathway (AID 720691; active means well fitted activation curve with a large enough effect in the signal ratio in the repeat runs, not every such curve was filed as active; the % refers to the signal ratio); conditions: GR-bla HeLa, beta-lactamase reporter ratio, 18 h; series mostly up to 62.4 µM
How it was run: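 GR-bla HeLa cells carrying a GRE-driven beta-lactamase reporter, exposed to compounds for 18 h at 37 C. Reporter activation read as fluorescence after 2 h with LiveBLAzer B/G FRET substrate at room temperature.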

[20] = molecular target: Glucocorticoid receptor (Homo sapiens) (UniProt P04150); assay: qHTS assay to identify small molecule antagonists of the glucocorticoid receptor (GR) signaling pathway (AID 720692; active means well fitted inhibition curve with a large enough effect in the signal ratio in the repeat runs, not every such curve was filed as active; the % refers to the signal ratio); conditions: GR-bla HeLa, beta-lactamase FRET ratio, dexamethasone-stimulated, 18 h; series mostly up to 58.5 µM
How it was run: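 GR-bla HeLa cells carrying a GRE-driven beta-lactamase reporter received compound after 4 h plating, then dexamethasone (5 nM final). After 18 h at 37C, the FRET substrate was loaded for 2 h at room temperature and fluorescence read.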

Measured: Potency

Chain of Glucocorticoid receptor (Homo sapiens) (P04150 whole entry, looked up): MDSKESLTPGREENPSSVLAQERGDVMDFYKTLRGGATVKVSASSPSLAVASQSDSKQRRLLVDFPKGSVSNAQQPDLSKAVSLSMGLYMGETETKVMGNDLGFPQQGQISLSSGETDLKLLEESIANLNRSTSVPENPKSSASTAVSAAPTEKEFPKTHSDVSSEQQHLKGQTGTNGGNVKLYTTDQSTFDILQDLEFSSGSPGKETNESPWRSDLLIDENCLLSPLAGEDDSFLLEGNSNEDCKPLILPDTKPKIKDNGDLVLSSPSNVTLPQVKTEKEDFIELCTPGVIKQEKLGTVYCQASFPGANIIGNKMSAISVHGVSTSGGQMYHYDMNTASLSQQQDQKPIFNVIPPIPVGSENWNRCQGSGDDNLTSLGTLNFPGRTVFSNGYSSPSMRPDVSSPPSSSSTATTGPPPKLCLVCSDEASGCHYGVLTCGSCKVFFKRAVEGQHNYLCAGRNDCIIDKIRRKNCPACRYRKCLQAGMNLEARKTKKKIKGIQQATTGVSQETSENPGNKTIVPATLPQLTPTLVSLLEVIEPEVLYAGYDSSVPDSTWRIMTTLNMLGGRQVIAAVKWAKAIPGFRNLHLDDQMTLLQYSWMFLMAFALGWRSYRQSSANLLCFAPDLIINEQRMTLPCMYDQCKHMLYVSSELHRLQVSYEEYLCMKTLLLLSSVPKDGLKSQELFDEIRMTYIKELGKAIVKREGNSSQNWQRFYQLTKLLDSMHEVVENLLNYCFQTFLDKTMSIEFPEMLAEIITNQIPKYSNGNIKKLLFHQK

CN[C@@H](C)[C@H](O)c1ccccc1
inactive: [1] | [2] | [3] | [4] | [5] | [6] | [7] | [8] | [9] | [10] | [11] | [12] | [13] | [14] | [15] | [16] | [17] | [18] | [19] | [20]

Cc1cnc(C2=NC(C)(C(C)C)C(=O)N2)c(C(=O)O)c1 (centres undefined)
inactive: [1] | [2] | [3] | [4] | [5] | [7] | [8] | [9] | [10] | [11] | [12] | [13] | [14] | [15] | [16] | [17] | [18] | [19] | [20]

O=C(Cc1ccccc1)OCCc1ccccc1
inactive: [1] | [2] | [3] | [4] | [5] | [6] | [7] | [8] | [9] | [10] | [11] | [12] | [13] | [14] | [15] | [17] | [18] | [19] | [20]

N#CC1(N=NC2(C#N)CCCCC2)CCCCC1
inactive: [1] | [2] | [3] | [4] | [5] | [6] | [7] | [8] | [9] | [10] | [11] | [12] | [13] | [14] | [15] | [16] | [17] | [18] | [19] | [20]

CN(C)C(=O)Nc1cccc(OC(=O)NC(C)(C)C)c1
inactive: [1] | [2] | [3] | [4] | [5] | [6] | [7] | [8] | [9] | [10] | [11] | [12] | [13] | [14] | [15] | [17] | [18] | [19] | [20]

C[C@H](N)[C@H](O)c1ccc(O)c(O)c1
inactive: [1] | [2] | [3] | [4] | [5] | [7] | [8] | [9] | [10] | [11] | [12] | [13] | [14] | [15] | [16] | [17] | [18]

C=CC(=O)NC(C)(C)CC(C)=O
inactive: [1] | [2] | [3] | [4] | [5] | [7] | [8] | [9] | [10] | [11] | [12] | [13] | [14] | [15] | [16] | [17] | [18] | [19]

C[N+](C)(C)CC1CO1 (centres undefined)
inactive: [1] | [2] | [3] | [4] | [5] | [6] | [7] | [8] | [9] | [10] | [11] | [12] | [13] | [14] | [15] | [17] | [18]

CC(C)CCON=O
inactive: [1] | [2] | [3] | [4] | [5] | [6] | [7] | [8] | [9] | [10] | [11] | [12] | [13] | [14] | [15] | [16] | [17] | [18] | [19] | [20]

Cc1ccccc1
inactive: [1] | [2] | [3] | [4] | [5] | [6] | [19] | [20]

Clc1ccc2ccccc2c1
inactive: [1] | [2] | [3] | [4] | [5] | [6] | [7] | [8] | [9] | [10] | [11] | [12] | [13] | [14] | [15] | [16] | [17] | [18] | [19] | [20]

CCCC[N+](CCCC)(CCCC)CCCC
inactive: [1] | [2] | [3] | [4] | [5] | [7] | [8] | [9] | [10] | [11] | [12] | [13] | [14] | [15] | [16] | [17] | [18] | [19]

O=C(NCNC(=O)NC1C(=O)NC(=O)N1CO)NC1C(=O)NC(=O)N1CO (centres undefined)
inactive: [1] | [2] | [3] | [4] | [5] | [6] | [7] | [8] | [9] | [10] | [11] | [12] | [13] | [14] | [15] | [16] | [17] | [18] | [19] | [20]

C[N+]1(CCF)[C@@H]2CC[C@H]1CC(OC(=O)C(O)(c1ccccc1)c1ccccc1)C2 (some centres undefined)
inactive: [1] | [2] | [3] | [4] | [5] | [6] | [7] | [8] | [9] | [10] | [11] | [12] | [13] | [14] | [15] | [17] | [18] | [19] | [20]

CCSCc1ccccc1OC(=O)NC
inactive: [1] | [2] | [3] | [4] | [5] | [7] | [8] | [9] | [10] | [11] | [12] | [13] | [14] | [15] | [16] | [17] | [18] | [19]

C[N+](C)(C)CCOC(=O)C(O)(c1ccccc1)c1ccccc1
inactive: [1] | [2] | [3] | [4] | [5] | [6] | [7] | [8] | [9] | [10] | [11] | [12] | [13] | [14] | [15] | [17] | [18]

Reference: PubChem BioAssay (Tox21)
